Results on 54 compounds are retold here after PubChem BioAssay AID1347076 (National Center for Advancing Translational Sciences (NCATS), 2019).

Each structure is given as a SMILES string. About 13,000 (3.2%) of roughly 400,000 compounds were called active. About 18% were inconclusive and are not listed. The entries come from a sample that favours actives as a whole. Values without a mark were called inactive. Calls follow the shape of the dose curve; as a rule, active = well fitted cell-killing curve with a large enough effect; inconclusive = small, poorly fitted or top-dose-only effect, or effect the other way; inactive = flat fitted curve, though single readings scatter.
% is scaled to controls: 0 for no effect and ±100 for the full control effect; potency is read from the fitted curve at half-maximal effect.

This assay in a line: qHTS assay for MDR1-selective chemotherapeutics: Primary screen using the drug-selected MDR subline cells KB-V1. Also: nearly all actives have a fitted effect of over 60% in size. The note with it: KB-V1 MDR cells viability, CellTiter-Glo, 72 h; series mostly up to 46.1 µM; activity change, negative = cytotoxicity: at the top concentration. The procedure, abridged:
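Readout: CellTiter-Glo luminescence, 10 min after addition. Cells: KB-V1 MDR subline, 72 h at 37 degrees C with compound. Analysis: corrected, normalized data fitted to concentration-effect curves.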
For `CC1(C)N=C(SCc2ccccc2Cl)c2ccccc2N1`, the “activity change, negative = cytotoxicity” value is 12.4%.

On to `CC(C)c1ccc(CC(=O)N2CCC2(C)C(=O)NS(=O)(=O)c2ccc(C(C)(C)C)cc2)cc1` (centres undefined), for which the “activity change, negative = cytotoxicity” value is 5.43%.

For `COc1ccc(-n2nnnc2SCc2nc(N)nc(N3CCOCC3)n2)cc1`, the “activity change, negative = cytotoxicity” value is -2.46%.

For `CCCC12CN3CC(CCC)(CN(C1)C3c1c[nH]c3ccc(OC)cc13)C2=O` (centres undefined), the “activity change, negative = cytotoxicity” value is 2.68%.

`N#Cc1cccc(Nc2c3c(nc4ccccc24)CCCC3)c1`: the “activity change, negative = cytotoxicity” value was 0%.

As to `CCCNS(=O)(=O)c1ccc(CCC(=O)N2CCCC2)cc1`, the “activity change, negative = cytotoxicity” value was -7.52%.

Take `COc1ccc(Cn2c(=O)sc3ccccc32)cc1OC`: the Potency is 2.59 µM (active).

As for `CC(=O)c1c(Nc2ccccc2)sc(C(=O)c2ccccc2)c1C`, the Potency was 3.66 µM (active).

Turning to `Cc1cc(C)cc(OCC(=O)NC(C)c2ccccc2)c1` (centres undefined), the “activity change, negative = cytotoxicity” value was -3.72%.

In the case of `CCOc1ccc(CCN2C(=O)C(=O)N([C@@H](CC(C)C)CN3CCC[C@H]3CN3C(=O)C(=O)NC[C@@H]3Cc3ccccc3)C[C@@H]2CC(C)C)cc1`, the “activity change, negative = cytotoxicity” value was -16.9%.

For the compound `CN(C)c1ccnc2sc3c(=O)n(Cc4ccccc4)cnc3c12`, the Potency is 8.2 µM (active).

For `Cc1ccc(S(=O)(=O)c2c(N)n(C)c3nc4ccccc4nc23)cc1`, the “activity change, negative = cytotoxicity” value is -1.9%.

On to `CC(=O)Nc1ccc(NC(=O)[C@@H](NC(=O)c2cccc(C)c2)C(C)C)cc1`, for which the “activity change, negative = cytotoxicity” value was -7.26%.

As for `Cc1ccc(C=O)cc1Cl`, the “activity change, negative = cytotoxicity” value is -14.5%.

Turning to `O=C(CN1CCN(S(=O)(=O)c2ccc(Cl)s2)CC1)NCc1ccc(Cl)cc1`, the Potency is 3.66 µM (active).

Regarding `Cc1nc2ccccn2c(=O)c1NC(=O)c1ccc(Br)o1`, the “activity change, negative = cytotoxicity” value was 8.75%.

With `CCCn1nc(NS(=O)(=O)c2ccccc2)c2cc3cc(C)ccc3nc21`, the Potency is 14.6 µM (active).

For `NC(CSC(c1ccccc1)(c1ccccc1)c1ccc(-c2ccccc2)cc1)C(=O)O` (centres undefined), the “activity change, negative = cytotoxicity” value was -3.77%.

For the compound `Cc1cccc(C(=O)N[C@H](C(=O)NCc2cccs2)C(C)C)c1`, the Potency was 9.2 µM (active).

Consider `CCOP(=O)(OCC)C(Nc1cccc(C)c1)c1ccc(F)cc1` (centres undefined), for which the Potency is 16.4 µM (active).

Take `Cc1cc(C)n(-c2nc(C(F)(F)F)nc3ccccc23)n1`: the “activity change, negative = cytotoxicity” value was 18.4%.

As for `CC1(C)OC(=O)C2=C(C[C@@H](C3CCCCC3)O[C@@H]2c2ccc(Cl)cc2)O1`, the “activity change, negative = cytotoxicity” value is -23%.

For `CCN(c1ncnc2c1cnn2-c1ccc(C)cc1)C1CCCCC1`, the “activity change, negative = cytotoxicity” value is 1.03%.

With `CC(=O)N1CCCc2cc(S(=O)(=O)N3CCCC(C(=O)N4CCN(c5cccc(Cl)c5)CC4)C3)ccc21` (centres undefined), the Potency is 16.4 µM (active).

As to `Cc1nn(-c2ccccc2)c(Cl)c1C(=O)Nc1ccccc1`, the “activity change, negative = cytotoxicity” value is 0%.

Consider `CCCNC(=O)C1(C)CCN(C(=O)c2ccccc2OC(F)(F)F)C1` (centres undefined), for which the “activity change, negative = cytotoxicity” value was 16.4%.

`COc1ccc(C(=O)NC2CC2)cc1OC1CCN(Cc2cnn(C)c2)CC1`: the “activity change, negative = cytotoxicity” value is 2.24%.

As for `Cc1ccnc(N2CCCC(C(=O)NC3CC3)C2)n1` (centres undefined), the “activity change, negative = cytotoxicity” value was -14.5%.

On to `O=c1c(=O)n(Cc2c(F)cccc2Cl)ccn1Cc1ccccc1`, for which the “activity change, negative = cytotoxicity” value is 10.3%.

Consider `O=C(Nc1ccc(C(=O)O)cc1)/C(=C\c1ccccc1)NC(=O)c1ccc(Br)cc1`, for which the “activity change, negative = cytotoxicity” value is 2.86%.

For `O=S1(=O)CC(N2CCN(CCO)CC2)CN1Cc1cn(Cc2ccc(Cl)cc2)nn1` (centres undefined), the “activity change, negative = cytotoxicity” value is -0.0484%.

As to `COc1ccc(C(=O)Nc2nc(-c3ccc(OC)cc3)c(-c3ccc([N+](=O)[O-])cc3)s2)cc1`, the “activity change, negative = cytotoxicity” value was -2.17%.

Turning to `COC(=O)c1ccc(NCc2cc(O)ccc2O)cc1`, the “activity change, negative = cytotoxicity” value was 2.93%.

On to `O=C(CC(O)(C(F)(F)F)C(F)(F)F)Nc1ccc(Cl)c(Cl)c1`, for which the Potency was 3.26 µM (active).

Regarding `COc1cccc(C(=O)Nc2cccnc2)c1OC`, the “activity change, negative = cytotoxicity” value was 8.39%.

`Cc1ccc(S(=O)(=O)N2C[C@@H](C)[C@]3(C2)[C@H](O)[C@H](OC(=O)NCc2ccccc2)C[C@H]2C(=O)N(c4ccccc4)C(=O)[C@H]23)cc1`: the “activity change, negative = cytotoxicity” value was 29.5%.

`CCOc1cccc(-c2nnc(SCC(=O)NC3CC3)n2C)c1`: the “activity change, negative = cytotoxicity” value was 15.3%.

Turning to `Cn1c(CNC(=O)C(C)(C)C)nc2ccccc21`, the “activity change, negative = cytotoxicity” value was -2.97%.

Turning to `Cc1nc(NC(=O)CN(C)S(=O)(=O)c2ccc(Cl)cc2)sc1C`, the Potency was 14.6 µM (active).

On to `c1ccc(C2c3[nH]c4ccccc4c3CCN2Cc2cccn2-c2cccnc2)nc1` (centres undefined), for which the “activity change, negative = cytotoxicity” value was -0.759%.

Take `Cc1ccc(F)c(S(=O)(=O)NC(=O)C2(C)CCN2C(=O)CCc2cccs2)c1` (centres undefined): the “activity change, negative = cytotoxicity” value is 2.1%.

Regarding `Cc1ccc(NC(=O)COC(=O)CN2CCSC2=O)cc1F`, the “activity change, negative = cytotoxicity” value was 23.3%.

Take `CCCC/C=C/c1cccc2nncn12`: the “activity change, negative = cytotoxicity” value is 5.91%.

Regarding `CN(c1cccc(NC(=O)Nc2ccc(Cl)cc2)c1)S(C)(=O)=O`, the “activity change, negative = cytotoxicity” value was -4.54%.

Regarding `Nc1ncnc2c1ncn2[C@@H]1O[C@H](C(=O)NCC(F)(F)F)[C@@H](O)[C@H]1O`, the “activity change, negative = cytotoxicity” value is 13.3%.

With `COC(=O)[C@]12CCCCC=C1N(Cc1cccc3ccccc13)C(=O)[C@H](CC(=O)N1CCOCC1)C2`, the “activity change, negative = cytotoxicity” value is -6.11%.

Regarding `CC1CCN(C(=O)c2ccc(CSc3ccc(Cl)cc3)cc2)CC1`, the Potency is 18.4 µM (active).

Turning to `CCNC(=O)C1CCCN(C(=O)c2ccc(OC)cc2OC)CC1` (centres undefined), the “activity change, negative = cytotoxicity” value was 2.93%.

For the compound `Cc1onc(-c2ccccc2)c1C(=O)NNC(=S)NC(=O)c1ccc(F)cc1`, the “activity change, negative = cytotoxicity” value is -9.36%.

As to `CC(=O)NCCC(=O)Nc1nc(-c2ccc3c(c2)OCCO3)cs1`, the “activity change, negative = cytotoxicity” value is 13%.

Regarding `CCOc1ccc2[nH]c(=S)sc2c1`, the “activity change, negative = cytotoxicity” value was -0.715%.

For the compound `Clc1ccc(-c2nnc(SCc3nc4ccccc4s3)o2)cc1`, the “activity change, negative = cytotoxicity” value is -2.53%.

For `CCOCCCNC(=O)C(NC(=O)CNC(=O)c1ccccc1)c1ccc(C)cc1` (centres undefined), the “activity change, negative = cytotoxicity” value is 0.549%.

On to `FC(F)(F)c1cccc(NC(=S)Nc2cccc(Cl)c2)c1`, for which the “activity change, negative = cytotoxicity” value was -18.3%.
